These results are taken from PubChem BioAssay.

SMILES strings stand for the structures. Calls of active or inactive are those of the source. Unless noted, the rule behind the calls is not given here.

The nature of assay [1]: compound effects on lung adenocarcinoma cell viability – A549, calcein-AM fluorescence, 48 h, basal, profiling panel (AID 1162). Note: test concentration not given here. To be noted: higher = more signal.
Assay [2] can be described thus: compound effects on differentiated 3T3-L1 adipocyte viability – cell-based, 3T3-L1 adipocytes, calcein-AM fluorescence, 48 h, basal, profiling panel (AID 1163). Note: test concentration not given here. To be noted: 3T3-L1 adipocytes viability, higher = more signal.
A short description of assay [3]: compound effects on hepatocellular carcinoma cell viability – HepG2, calcein-AM fluorescence, 48 h, basal, profiling panel (AID 1164). Note: test concentration not given here. The settings on record: higher = more signal.
Assay [4] can be described thus: compound effects on multiple myeloma cell viability – MM1S, calcein-AM fluorescence, 48 h, basal, profiling panel (AID 1165).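 Note: viability of MM1S multiple myeloma cells under basal unstimulated conditions; test concentration not given here.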 The settings on record: higher = more signal.
Assay [5] can be described thus: calcein-AM signal in unstimulated myeloma cells – cell-based, calcein-AM fluorescence, 48 h, PK04 Diversity Set, profiling panel (AID 1166).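 Note: cells grown under basal conditions without added stimulus; test concentration not given here.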 To be noted: RPMI8226 myeloma viability, higher = more signal.
Assay [6] in a line: JC-1 mitochondrial signal, unstimulated HepG2 cells – cell-based, JC-1 fluorescence, 24 h, 100 nL compound, profiling panel (AID 1167). Note: test concentration not given here. The settings on record: HepG2 mitochondrial potential, higher = more signal.
Assay [7] can be described thus: JC-1 mitochondrial signal, unstimulated adipocytes – cell-based, JC-1 fluorescence, 3T3-L1 adipocytes, 24 h, 100 nL compound, profiling panel (AID 1168). Note: test concentration not given here. To be noted: JC-1 mitochondrial fluorescence, higher = more signal, called active from +8 up or from −8 down.
Assay [8] in a line: JC-1 mitochondrial signal, unstimulated myeloma cells – cell-based, JC-1 fluorescence, RPMI8226, 24 h, 100 nL compound, profiling panel (AID 1169). Note: test concentration not given here. The settings on record: JC-1 mitochondrial potential fluorescence, higher = more signal.
Assay [9] in a line: JC-1 mitochondrial signal, unstimulated MM1S myeloma – cell-based, JC-1 fluorescence, 24 h, 100 nL compound, profiling panel (AID 1170). Note: test concentration not given here. The settings on record: MM1S mitochondrial potential, higher = more signal.
The nature of assay [10]: resazurin metabolic signal in A549 cells – cell-based, resazurin fluorescence, 24 h, PK04 Diversity Set, profiling panel (AID 1171). Note: test concentration not given here. To be noted: A549 viability, higher = more signal, called active from +8 up or from −8 down.
Assay [11] can be described thus: resazurin metabolic signal in HepG2 cells – cell-based, resazurin fluorescence, 24 h, PK04 Diversity Set, profiling panel (AID 1172). Note: test concentration not given here. To be noted: HepG2 viability, higher = more signal.
Assay [12] can be described thus: budding yeast growth changes without added modifier – OD600, strain BY4716, 24 h, basal condition, primary screen (AID 1173). To be noted: S. cerevisiae BY4716 growth, OD600, 24 h; higher = more signal, called active from +8 up or from −8 down.
Assay [13] is described as follows: viability profiling in MM1S myeloma cells – cell-based, resazurin fluorescence, basal, 24 h, PK04 Diversity Set, profiling panel (AID 1174). Note: test concentration not given here. The settings on record: higher = more signal, called active from +8 up or from −8 down.
The target in assay [14] is Dihydroorotate dehydrogenase (quinone), mitochondrial (Plasmodium falciparum (isolate 3D7)) (UniProt Q08210). As to the kind of experiment: inhibition of P. falciparum DHODH – biochemical, C-terminal His tag, absorbance 600 nm, primary screen (AID 1175).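 Note: recombinant parasite enzyme with a five histidine tag at its C terminus; test concentration not given here.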 To be noted: PfDHODH enzyme, DCIP absorbance 600 nm; higher = more signal, called active from +8 up or from −8 down.
Chain of Dihydroorotate dehydrogenase (quinone), mitochondrial (Plasmodium falciparum (isolate 3D7)) (Q08210 whole entry, looked up): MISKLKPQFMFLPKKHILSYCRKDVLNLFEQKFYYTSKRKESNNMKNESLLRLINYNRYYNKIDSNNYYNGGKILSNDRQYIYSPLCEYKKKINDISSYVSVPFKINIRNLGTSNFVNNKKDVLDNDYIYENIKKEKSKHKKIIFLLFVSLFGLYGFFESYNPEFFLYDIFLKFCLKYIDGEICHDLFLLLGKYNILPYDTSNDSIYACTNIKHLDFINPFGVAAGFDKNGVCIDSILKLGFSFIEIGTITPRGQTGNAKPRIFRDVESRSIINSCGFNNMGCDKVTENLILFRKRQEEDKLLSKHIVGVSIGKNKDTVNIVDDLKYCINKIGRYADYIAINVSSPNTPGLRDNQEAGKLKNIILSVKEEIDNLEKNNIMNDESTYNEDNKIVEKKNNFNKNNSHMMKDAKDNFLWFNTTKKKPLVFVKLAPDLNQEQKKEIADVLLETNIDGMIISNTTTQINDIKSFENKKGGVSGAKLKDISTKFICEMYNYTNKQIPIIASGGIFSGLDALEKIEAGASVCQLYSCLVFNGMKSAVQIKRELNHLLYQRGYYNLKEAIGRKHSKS
Assay [15] is described as follows: inhibition of PAO1 biofilm formation – strain PAO1, LB-PBS medium, absorbance 600 nm, primary screen (AID 1176). Note: test concentration not given here. The settings on record: P. aeruginosa PAO1 growth/biofilm, A600, 12 h; higher = more signal.
A short description of assay [16]: growth modulation of vineyard yeast isolate – strain RM11-1a, OD600, basal, 24 h, primary screen (AID 1177).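 Note: cultures grown under basal conditions with no added stressor; test concentration not given here.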 To be noted: S. cerevisiae RM11-1a growth, OD600, 24 h; higher = more signal, called active from +8 up or from −8 down.
A short description of assay [17]: growth of efflux-deficient E. coli DRC39 – strain DRC39, OD650, 24 h, E. coli filamentation inducers, primary screen (AID 1178).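 Note: growth measured as culture turbidity by optical density at 650 nm; test concentration not given here.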 The settings on record: E. coli DRC39 acrAB, higher = more signal, called active from +8 up or from −8 down.
The nature of assay [18]: growth of efflux-deficient E. coli DRC39 – strain DRC39, OD650, 48 h, E. coli filamentation inducers, primary screen (AID 1179).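 Note: screen aims at cell division blockers that make cells filament.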 To be noted: E. coli DRC39 delta-acrAB growth, higher = more signal, called active from +8 up or from −8 down.
The nature of assay [19]: viability profiling in RPMI8226 myeloma cells – cell-based, resazurin fluorescence, basal, 24 h, PK04 Diversity Set, profiling panel (AID 1180).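 Note: RPMI8826 multiple myeloma cell line at 5000 cells per well; test concentration not given here.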 To be noted: higher = more signal.
The target of assay [20] is E3 ubiquitin-protein ligase XIAP (Homo sapiens) (UniProt P98170). As to the kind of experiment: small molecules binding XIAP protein – biophysical, small-molecule microarray, fluorescence 635 nm, primary screen (AID 1181).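 Note: score merges 667 nm emission and signal to noise over triplicate slides.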 The settings on record: higher = more signal.
Chain of E3 ubiquitin-protein ligase XIAP (Homo sapiens) (P98170 whole entry, looked up): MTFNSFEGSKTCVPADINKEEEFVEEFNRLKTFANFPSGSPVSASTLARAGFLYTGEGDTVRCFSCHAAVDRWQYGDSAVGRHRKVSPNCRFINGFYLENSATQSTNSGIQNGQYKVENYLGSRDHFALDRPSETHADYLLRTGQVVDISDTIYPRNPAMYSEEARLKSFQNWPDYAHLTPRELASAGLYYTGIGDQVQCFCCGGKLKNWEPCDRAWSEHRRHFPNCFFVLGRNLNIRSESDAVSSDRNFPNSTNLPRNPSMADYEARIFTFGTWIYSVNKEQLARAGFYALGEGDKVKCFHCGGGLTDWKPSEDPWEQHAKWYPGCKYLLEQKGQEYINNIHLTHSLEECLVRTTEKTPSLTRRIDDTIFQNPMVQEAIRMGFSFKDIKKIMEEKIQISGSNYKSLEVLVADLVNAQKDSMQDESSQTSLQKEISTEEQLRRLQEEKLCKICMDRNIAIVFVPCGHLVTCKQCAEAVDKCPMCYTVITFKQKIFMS

For the compound `Cc1ccc(S[C@]2(C(=O)NC(C)C)CC(=O)N(Cc3ccccc3Cl)[C@@H]2c2ccc(CO)cc2)cc1`, the z-score in assay [1] is 0.175; in assay [2], 0.35; in [3] it was -0.12; in assay [4], -0.387; in assay [5] it was -2.06; in [6], -0.142. Also, the z-score in assay [7] was -0.397 (inactive); in [8], -0.0618; in assay [9], 0.551; in assay [10], 0.232 (inactive); in assay [11], -0.167; in assay [12], -0.624 (inactive). Also, the z-score in [13] was -0.514 (inactive); in assay [15], 1.52 (inactive); in assay [16] it was 0.343 (inactive); in [17], -0.332 (inactive); in assay [18], -0.963 (inactive); in assay [19], 0.351. Besides, the values for the composite z-score in assay [14] and in [20] were -0.674 (inactive) and -0.0072, respectively.

As for `CN1C=C(C(=O)OCCS(C)(=O)=O)C(C(=O)OCCS(C)(=O)=O)=CC(c2ccc(CO)cc2)=CC1c1cccs1` (stereo not given), the z-score in [1] is 0.574; in assay [2] it was -0.72; in [3], 0.977; in [4] it was -1.43; in assay [5], -1.1; in assay [6], -0.963. Also, the z-score was -0.345 (inactive) in [7]; -0.627 in [8]; 0.0752 in [9]; 0.458 (inactive) in [10]; 0.0449 in assay [11]; -3.66 (inactive) in assay [12]. Also, the z-score in assay [13] is -0.727 (inactive); in [15] it was -0.566 (inactive); in [16], -0.363 (inactive); in assay [17], 0.0198 (inactive); in assay [18] it was -0.0834 (inactive); in assay [19], 0.0779. In addition, the composite z-score in assay [14] was -0.927 (inactive); in [20], 0.246.

With `CC(C)C(CO)N1C(=O)[C@@H]2[C@H]3C(=O)OCC=C[C@H]3OC23C=CCN(C(C)(C)C)C(=O)[C@@H]13` (stereo not given in full), the z-score in assay [1] was -0.234; in assay [2], -0.783; in assay [3], -0.543; in assay [4], 0.583; in [5], -0.251; in assay [6], -1.16. The z-score in [7] was -0.0819 (inactive); in assay [8], 0.185; in assay [9], 0.264; in assay [10], -0.166 (inactive); in [11] it was -0.341; in [12] it was 0.542 (inactive). The z-score in assay [13] was -0.763 (inactive); in [15] it was 0.137 (inactive); in assay [16], 1.18 (inactive); in assay [17], -0.804 (inactive); in assay [18], -0.854 (inactive); in [19] it was -0.941. Moreover, the composite z-score is 0.648 (inactive) in [14] and -0.156 in assay [20].

As for `O=c1cccc(-c2ccco2)o1`, the z-score in [1] is -0.69; in assay [2] it was 0.474; in assay [3], 0.219; in assay [4], 0.0393; in assay [5] it was -0.159; in assay [6] it was -0.79. For the same compound, the z-score in assay [7] is 1.1 (inactive); in assay [8], 0.773; in assay [9], -0.605; in assay [10], -0.214 (inactive); in assay [11], -0.675; in assay [12], -0.216 (inactive). Moreover, the z-score was 0.0232 (inactive) in assay [13]; 0.092 (inactive) in assay [15]; -0.231 (inactive) in assay [16]; -0.644 (inactive) in assay [17]; -0.338 (inactive) in [18]; -0.258 in assay [19]. The composite z-score in [14] is -1.85 (inactive); in [20], -0.179.

For the compound `COC(=O)C(CC#Cc1ccc2c(c1)[C@]1(C(=O)N2)[C@H](c2ccc(OCCO)cc2)N2[C@H](c3ccccc3)[C@H](c3ccccc3)OC(=O)[C@H]2[C@@H]1C(=O)N1CCN(c2ncccn2)CC1)C(=O)OC`, the z-score in [1] was -0.824; in assay [2], -0.661; in [3] it was 0.228; in [4] it was -0.966; in [5], -3.72; in assay [6] it was -1.01. In addition, the z-score in assay [7] is 0.525 (inactive); in [8], -1; in assay [9] it was -1.55; in assay [10], 0.352 (inactive); in assay [11], -0.175; in assay [12] it was 1.96 (inactive). Moreover, the z-score in [13] was -0.382 (inactive); in assay [15], 3.09 (inactive); in assay [16], 1.79 (inactive); in [17] it was 0.452 (inactive); in assay [18], 0.152 (inactive); in [19] it was -2.63. Also, the composite z-score in [14] was -6.39 (inactive); in assay [20], 0.0651.

Turning to `C[C@]1(C(=O)O)c2ccccc2C(=O)N(Cc2ccc(OC(F)(F)F)cc2)[C@H]1c1ccc(CO)cc1`, the z-score in assay [1] is 0.0055; in [2], 0.755; in [3], -0.167; in assay [4], -0.24; in assay [5], -1.48; in [6], 0.248. The z-score is -1.18 (inactive) in assay [7]; -0.0611 in assay [8]; 0.057 in [9]; 0.244 (inactive) in assay [10]; 0.0448 in [11]; -0.847 (inactive) in assay [12]. Moreover, the z-score in assay [13] is 0.0944 (inactive); in assay [15], 0.0993 (inactive); in [16], -0.475 (inactive); in [17], 0.248 (inactive); in assay [18], -0.0775 (inactive); in assay [19], 0.441. Moreover, the composite z-score was -0.295 (inactive) in assay [14] and 0.265 in assay [20].

Turning to `Cc1ccc(S[C@]2(C(=O)NCc3ccccc3)CC(=O)N(Cc3cc(C(F)(F)F)cc(C(F)(F)F)c3)[C@@H]2c2ccc(CO)cc2I)cc1`, the z-score was 0.666 in assay [1]; 0.336 in [2]; -0.165 in [3]; -1.87 in assay [4]; -2.22 in [5]; 0.994 in [6]. Moreover, the z-score in assay [7] is -0.00208 (inactive); in assay [8], -0.133; in [9], -0.713; in [10] it was 0.772 (inactive); in assay [11], 1.24; in assay [12] it was -3.9 (inactive). Also, the z-score in assay [13] is -2.82 (inactive); in assay [15], 0.0214 (inactive); in [16], -0.741 (inactive); in [17] it was 0.671 (inactive); in [18], 0.602 (inactive); in assay [19], -1.17. Further, the results for the composite z-score in [14] and in [20] were -0.459 (inactive) and -0.0622, respectively.
